This test is described as follows: fluorescent interference in IDE FRET1 assay, late-stage follow-up, artefact control for IDE activator project, biochemical, fluorogenic FRET1 peptide substrate (AID 624035). The settings on record: recombinant IDE, FRET1 substrate fluorescence, artifact counterscreen. For orientation: Counterscreens check selectivity or assay interference.

Each structure is given as a SMILES string. A number with no mark means an inactive call.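 Rule for the calls: active = compounds cutting enzyme signal by half at 10000 nM or lower, the printed EC50; inactive = the rest.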 Some results are limits rather than exact numbers.

With `CN(C)/C=C1\C=C2C(=O)c3ccccc3N2C1=O`, the EC50 (usually the concentration giving half of the maximal effect) is more than 10 µM.

Turning to `N#CC(C#N)=C1C=C2C=C(N3CCCCCC3)CCC2CC1` (stereo not drawn), the EC50 was more than 10 µM.

As for `CCN1CCN(C2=CC3=CC(=C(C#N)C#N)CCC3CC2)CC1` (stereo not drawn), the EC50 was more than 10 µM. Regarding `CCN(CC)C1=CC2=CC(=C(C#N)C#N)CCC2CC1` (stereo not drawn), the EC50 was more than 10 µM. For `C/C(CC(=O)Nc1ccc(N(C)C)cc1)=N\NC(=O)c1ccncc1` the value was more than 10 µM; for `O=c1ccc2c(-c3ccccc3)c3ccc(O)cc3oc-2c1`, more than 10 µM.

For the molecule `CCCCN(C)C1=CC2=CC(=C(C#N)C#N)CCC2CC1` (stereo not drawn), the EC50 is more than 10 µM. With `N#CC(C#N)=C1C=C2C=C(N3CCOCC3)CCC2CC1` (stereo not drawn), the EC50 is more than 10 µM.

Source of the values: PubChem BioAssay AID624035 (The Scripps Research Institute Molecular Screening Center, 2012).
